Assay results from the supplement of paper PMC6555819.

How the values were obtained:
Test in all cases: PBM binding z-score (relative to random genomic background probes); higher = stronger binding; sequences stand for … in GC…GCGATTGACAGCGTAGAATGAAGG
[1] = system: FXR:RXRa (NR concentration 270 nM, RXRa partner concentration 90 nM)
Outline: (§1)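 Binding z-scores take random background probes as their reference. They come from custom Agilent 4×180K protein-binding microarrays incubated 1 h with ligand-free nuclear receptor dimers, with antibodies against each partner (one per run) detecting binding. Scanned fluorescence was regression-normalized.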

[2] = system: LXRa:RXRa (NR concentration 270 nM, RXRa partner concentration 90 nM)
Outline: as §1

[3] = system: LXRa homodimer (NR concentration 270 nM)
Outline: as §1

[4] = system: LXRb:RXRa (NR concentration 270 nM, RXRa partner concentration 90 nM)
Outline: as §1

[5] = system: LXRb homodimer (NR concentration 270 nM)
Outline: as §1

[6] = system: PPARa:RXRa (NR concentration 270 nM, RXRa partner concentration 90 nM)
Outline: as §1

[7] = system: PPARg:RXRa (NR concentration 180 nM, RXRa partner concentration 90 nM)
Outline: as §1

[8] = system: PPARg:RXRa 270nM:90nM, anti-RXR (NR concentration 270 nM, RXRa partner concentration 90 nM)
Outline: as §1

[9] = system: PPARg:RXRa 30nM:10nM, anti-RXR (NR concentration 30 nM, RXRa partner concentration 10 nM)
Outline: as §1

[10] = system: PPARg:RXRa 90nM:30nM, anti-RXR (NR concentration 90 nM, RXRa partner concentration 30 nM)
Outline: as §1

Sequence	PBM binding z-score [1]	PBM binding z-score [2]	PBM binding z-score [3]	PBM binding z-score [4]	PBM binding z-score [5]	PBM binding z-score [6]	PBM binding z-score [7]	PBM binding z-score [8]	PBM binding z-score [9]	PBM binding z-score [10]
CCTACTGGGTCAAAAAGGTCATTGATGCCGATAA	5.59	5.57	4.15	5.29	1.01	5.73	7	6.52	4.03	5.73
ACAGACAGGTGATGAAGGCAACTCAGGCTATCAT	-0.379	-0.449	-0.41	-0.706	-0.333	-0.357	0.764	-0.331	-0.116	-0.446
CTACCAAGGTAAACAAGGTCGTTGATTACTATTC	0.877	1.37	0.268	1.56	-0.376	1.57	0.314	0.42	-0.128	0.258
ATCTCTAGGTAAAAGTTCAGTGCATCCCGAGGAT	0.914	1.67	1.72	0.979	0.86	4.39	8.17	7.48	7.56	8.52
CCGACTGGGGCAAAGCTTACCATACTCAGTACGA	-0.466	-0.638	-0.547	-0.287	-0.784	0.592	1.53	2.52	0.444	2.26
TCTTATAGGTAAACAGGTGAAAGTCCGTAAGTTA	1.1	1.01	0.0286	0.875	0.307	2.34	2.7	3.52	4.06	3.86
ACAGAAAGGTGAGTGAAGGTAACTCAGCTGGACG	1.15	0.894	-0.288	0.22	-0.612	1.81	1.25	1.23	0.0865	0.656
TCATATAGATAATACAGGTGAAAGTCGGCATCTA	1.28	0.946	0.247	1.08	0.215	1.53	1.36	2.47	4.31	3.51
ACTATGAGTTGACTTAGGGCAACCGATACGACGC	0.53	0.591	0.2	0.365	0.578	0.327	1.08	0.524	0.371	0.418
TCTCGGAGGACACGAAGGTCATAGCTTTCCAGAG	2.87	2.73	1.72	2.61	-0.514	3.18	1.09	2.57	2.55	2.54
CCTAGTTGGTCAACGTCACACACGCTATAGGTAC	0.458	0.525	0.431	0.877	0.581	0.58	1.25	0.719	0.299	0.407
GGAACGAGGGCAAGGTTGATAGCATCTGTCGACG	0.705	0.414	-0.458	0.32	-0.386	2.82	4.49	5.17	3.62	4.91
TCGAGTAGGTTAGTCGGGACATTCAGCCAACATA	2.7e-05	0.0232	-0.222	-0.141	-1.03	0.291	0.156	0.639	0.983	0.955
TCTAGTTGGTCACCGAGGTCACACACGACGGGTA	3.85	3.58	2.2	3.85	1.18	4.41	3.75	4	3.5	3.89
TCATGTAGGTAATACAGGTGAAAGTCGGCATCTA	0.0966	0.506	0.125	0.469	-0.485	1.63	1.15	1.94	2.84	2.25
CCGTCTGGGGCAAGGTTACCATAACGCACAGCCA	0.304	0.595	-0.295	0.486	-1.06	1.47	1.66	2.36	0.376	1.93
TAGCCTGGGTCATTGGGCCAGTATAGTACGCATC	3.3	1.88	-0.677	1.36	-0.556	4.11	3.81	3.62	0.89	2.1
CGTCCAAGGTCATAGTAGGTCAGTGAAGACAGAT	7.5	7.17	4.25	5.79	1.31	5.54	5.27	5.42	2.67	4.32
TAGCATAGGTCATTCAGGGGCCAGTATAGAAAGC	6.82	5.38	1.82	4.56	1.73	5.15	3.49	4.27	1.5	3.18
GCTAGTTGGTAAGTAAAAGGTCACACACCGGTCG	2.63	4.22	4.45	3.94	0.812	4.58	4.49	6.32	4.94	6.92
TTTCGGAGGACACGAAGGTCAGAGCTTTCCAGAG	1.83	1.7	0.81	1.61	-0.442	2.12	0.582	1.32	0.325	0.593
TCTTGTAGATCAATAGAGGTTAAGAAAGTGCGCT	0.723	3.4	0.589	1.83	-0.158	1.8	-0.124	1.46	2.83	2.18
GTGCCAAGGTGAATAGGTCGTTGATGAGTAGGCG	0.631	0.487	-0.344	0.408	-0.536	2.12	1.15	1.53	0.00309	0.77
